Bioassay records (PubChem BioAssay)
Rab9 promoter act – activators of Rab9 promoter; Huh7 Rab9 promoter-luciferase reporter, luminescence, 24 h; Potency, µM (titrated, usually from 9.22 µM), for the others: at the highest dose activation, negative = inhibition, most hits filed as activators; 320,000 tested, 2.8% active; note: % of control where 0% means no effect; nearly all actives have a fitted effect of over 60% in size
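Quantitative HTS format; Huh7 Rab9-luciferase reporter cells (1500/well) receive compound 2 h post-plating, incubate 24 h at 37 °C, then get luciferase reagent for 10 min before luminescence reading.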
SMN2 splice enh – SMN2 splice variant enhancement | 210,000 tested, 2.8% active | Potency, µM (highest dose often 46.1 µM), for inactives: at the highest dose activity change, positive = activation, hits mostly activators | HEK293 SMN2-luciferase splicing reporter, luminescence, 30-36 h; note: % of control where 0% means no effect; nearly all actives have a fitted effect of over 55% in size
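qHTS luciferase splicing reporter: luminescence rises when SMN2 exon 7 is included in transfected HEK293 cells. Compound exposure lasted 30-36 h at 37C, with 4.5 mM final sodium butyrate as control, followed by a ONE-Glo read.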
ELG1 genotox – induces genotoxicity in HEK293T cells with luciferase-tagged ELG1; HEK293T ELG1-luciferase reporter, luminescence, 16 h; Potency, µM (doses to about 46 µM), for inactives: at the top dose activity change, positive = activation, most hits filed as activators; 330,000 tested, 1.3% active; AID 504466; note: % of control where 0% means no effect; nearly all actives have a fitted effect of over 60% in size
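Screening used a luciferase reporter fused to human ELG1 in HEK293T cells. Luminescence was read on a CCD plate imager after 16 hr exposure and 30 min ONE-Glo incubation.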
ELG1 DNA repair – blocks ELG1-dependent DNA repair in HEK293T cells; HEK293T ELG1-luciferase reporter, luminescence, 16 h; DNA damage induced by 5-fluorouridine; Potency, µM (titrated, usually from 46.1 µM), for the others: top-dose activity change, negative = inhibition, actives largely listed as inhibitors; 330,000 tested, 2.3% active; note: % is set by controls: 0 for no effect and ±100 for the full control effect; nearly all actives have a fitted effect of over 55% in size
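Luminescence from the luciferase reporter, measured 30 min after ONE-Glo reagent at room temperature, was the read-out. Beforehand, 2,000 cells per well were exposed for 16 hr at 37 °C to 5-fluorouridine together with compound or vehicle.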
NPC1 prom act – activates the NPC1 promoter; 320,000 tested, 2.4% active; Potency, µM (titrated, usually from 9.22 µM), inactives show top-dose activation, most hits filed as activators; Huh7 NPC1 promoter luciferase reporter, 24 h; note: % of control where 0% means no effect; nearly all actives have a fitted effect of over 60% in size
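Stably transfected Huh7 (NPC1 promoter→luciferase), 1500 cells/well in Opti-MEM + 10% FBS, 2 h settle, then compound 24 h at 37 °C. Luminescence after 10 min with Amplite reagent.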
FLuc counter – counter-screen for miR-21 project: firefly luciferase inhibitors or activators; P08659; purified FLuc, Km substrates, luminescence inhibition; Potency, µM (series often up to 57.5 µM), for the others: top-dose activity change, negative = inhibition, most hits filed as inhibitors; 360,000 tested, 6.9% active; AID 588342;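 note: plate controls were vehicle for no effect and reference inhibitor for full effect; nearly all actives have a fitted effect of over 55% in size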
Target sequence (P08659 whole entry, looked up): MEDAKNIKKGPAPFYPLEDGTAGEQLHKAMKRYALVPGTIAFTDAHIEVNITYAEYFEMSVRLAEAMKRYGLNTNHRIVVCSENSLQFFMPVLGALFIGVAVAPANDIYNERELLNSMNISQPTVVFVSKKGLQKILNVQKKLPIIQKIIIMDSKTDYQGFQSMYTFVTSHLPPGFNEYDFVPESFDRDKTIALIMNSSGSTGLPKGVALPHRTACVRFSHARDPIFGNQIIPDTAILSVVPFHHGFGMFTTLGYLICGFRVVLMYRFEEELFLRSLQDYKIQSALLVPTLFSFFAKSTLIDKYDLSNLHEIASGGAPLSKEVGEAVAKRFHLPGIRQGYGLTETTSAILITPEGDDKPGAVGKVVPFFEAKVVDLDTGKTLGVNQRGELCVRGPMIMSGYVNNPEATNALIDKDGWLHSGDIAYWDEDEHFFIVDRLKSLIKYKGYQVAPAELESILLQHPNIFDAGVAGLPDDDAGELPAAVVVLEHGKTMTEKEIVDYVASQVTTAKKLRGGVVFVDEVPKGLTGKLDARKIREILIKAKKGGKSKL
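Biochemical qHTS of compounds, final roughly 60 µM downward over six points, against 10 nM purified firefly luciferase using Km concentrations of substrates (10 uM D-luciferin, 10 uM ATP) in Tris acetate pH 7.5 buffer; luminescence output.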
* hit, by the source's call; ? = inconclusive; · = no result shown; [ ] = remark or other dose. The list is not random: actives were taken first. Their share in the collection is about 9.2%. Calls come from the whole dose curve; as a rule, active = well fitted curve in the direction sought with a large enough effect; inconclusive = small, poorly fitted or top-dose-only effect, or another doubt; inactive = no such curve, though single readings can be large; an effect the other way counts as inactive or inconclusive. Potency is the fitted concentration of half-maximal effect.

SMILES	Rab9 promoter act	SMN2 splice enh	ELG1 genotox	ELG1 DNA repair	NPC1 prom act	FLuc counter
CC(C)OC(=O)c1cc2c(=O)[nH]c(C(Cl)(Cl)Cl)nc2o1	14.0%	-16.3%	2.5%	17.4%	-0.9%	?
CN(c1ccc(F)cc1)S(=O)(=O)c1ccc(Cl)c(C(=O)Nc2ccncc2)c1	-7.8%	·	-3.5%	11.6µM*	-2.3%	4.6%
Fc1ccccc1COc1ccc(Br)cc1CNCc1ccncc1	-0.4%	-19.5%	-23.6%	?	4.5%	-0.5%
O=C(Nc1ccc(NC(=O)c2ccccc2O)cc1)Nc1ccc(F)cc1F	-0.9%	·	0.2%	6.8%	1.4%	-7.1%
Cc1cccc2cc(CN(CC3CCCO3)C(=O)c3ccncc3)c(=O)[nH]c12 (stereo not given)	-3.3%	6.6%	1.2%	-2.0%	-4.4%	-0.6%
Cc1ccc(NC(=O)c2ccc3ncsc3c2)cc1S(=O)(=O)N(C)C	0.355µM*	·	?	?	0.355µM*	2.13µM*
CSc1nnc(-c2ccco2)c(-c2ccco2)n1	7.2%	?	2.7%	-2.4%	-0.1%	?
Cc1ccc(C(=O)Cn2nnc(-c3cccs3)n2)cc1	3.16µM*	·	2.0%	14.9%	?	5.36µM*
Cc1cc(C)c(Nc2ncccc2C(=O)O)c(C)c1	-13.3%	·	1.9%	2.6%	0.2%	-12.2%
Cc1nn(C)c(=O)n1-c1ccc(OCc2ccccc2)cc1	?	11.2µM*	16.3%	?	?	?
COc1cccc(C2C(C(N)=O)=C(C)Nc3nc(CCCO)nn32)c1 (stereo not given)	11.5%	·	0.3%	-0.8%	-0.6%	1.3%
CC(C)c1ccc(/C=C2\SC(=O)N(CC(=O)NC3CCS(=O)(=O)C3)C2=O)cc1 (stereo not given)	?	·	8.9%	?	3.98µM*	1.07µM*
C[C@@H]1[C@H](O)C[C@@]23COC(=O)C2=CCC[C@@H]3[C@@]1(C)CC/C(=C/CO)CO	1.3%	·	25.5%	-15.4%	-1.7%	4.5%
Cc1cccc(NC(=O)Nc2cccs2)c1C	·	5.2%	·	·	·	?
Cc1cccc(C)c1Nc1oc(-c2ccccc2)nc1-c1ccccc1	·	-1.9%	·	·	·	·
CCN(CC(=O)NC(=O)Nc1ccccc1F)Cc1ccccc1	1.1%	·	18.3µM*	17.5%	-8.2%	2.5%
Cc1ccc(C)n1-c1ccc(C(=O)Nc2ccccc2)cc1	?	12.6µM*	?	-5.7%	28.0%	9.53µM*
CCN(CC)c1nc(-c2ccc(C(C)(C)C)cc2)nc2ccccc12	·	?	·	·	·	5.36µM*
COc1ccc(OCc2cc(C(=O)N(C)Cc3nccn3C)no2)c2ccccc12	-0.1%	·	-4.9%	0.9%	-3.1%	6.3%
O=C(N/N=C/C=C/c1ccccc1)c1ccccc1Br	-2.1%	22.4%	-3.0%	?	4.0%	?
C/C(=N\O)c1ccc2[nH]ccc2c1	?	22.3%	15.1%	?	-3.9%	?
c1cncc(-c2nc3ccccc3s2)c1	?	·	?	?	?	21.3µM*
CC(=O)c1sc(NC(=O)C(C)(C)C)nc1C	1.2%	-7.7%	1.6%	16.1%	-2.4%	-2.0%
NC(=O)c1cccnc1Nc1ccccc1Cl	1.1%	-18.8%	14.4%	?	2.9%	?
COc1ccccc1CN1CCN(C2CCN(C(=O)Nc3ccccc3)CC2)C(=O)C1=O	·	·	·	·	·	-0.3%
SMILES	Rab9 promoter act	SMN2 splice enh	ELG1 genotox	ELG1 DNA repair	NPC1 prom act	FLuc counter
Oc1cc(-c2ccc(N3CCCCC3)nc2)cc2cccnc12	4.1%	·	18.3µM*	?	9.6%	?
Cc1ccc(/C(N)=N/OC(=O)c2cc(-c3ccccc3)nc3ccccc23)cc1	-0.6%	7.4%	-0.4%	3.1%	-0.4%	13.5µM*
COc1ccc(S(=O)(=O)c2cnc(SCC(=O)Nc3cc(F)ccc3C)[nH]c2=O)cc1Cl	·	-7.8%	·	·	·	9.53µM*
Cc1ccc(N(CC(=O)Nc2ccc3c(c2)OCCO3)S(C)(=O)=O)cc1	?	·	13.2%	?	?	19µM*
CCn1c(C)nc2cc(C(=O)NN=Cc3ccc([N+](=O)[O-])cc3)ccc21	·	·	-1.4%	0.0%	·	·
COC(=O)[C@H]1[C@H]2C[C@@H]3c4[nH]c5cc(OC)ccc5c4CCN3C[C@H]2C[C@@H](OC(=O)c2cc(OC)c(OC)c(OC)c2)[C@@H]1OC	-23.5%[46.1 µM]	7.8%	-18.1%	10µM*	-14.4%[46.1 µM]	6.6%
COc1ccc(OCc2cc(C(=O)N3CCN(CC4CC4)CC3)no2)c(Cl)c1	?	·	4.6%[9.26 µM]	?	?	?
Cc1cc(C(=O)COC(=O)c2ccc([N+](=O)[O-])o2)c(C)n1CC1CCCO1 (stereo not given)	1.6%	-2.7%	0.2%	13.9%	-1.1%	10.7µM*
CCOC(=O)N1CCN(C(=O)CSc2nc3c([nH]c4ccccc43)c(=O)n2CCOC)CC1	-0.1%	·	-7.5%	7.3µM*	2.7%	1.4%
Nc1c(C(=O)N/N=C/c2cccnc2)oc2nc(-c3ccccc3)cc(-c3ccco3)c12	-5.7%	·	2.1%	7.3µM*	-4.0%	-0.9%
O=C(Nc1ccc(C(=O)c2ccccc2)cc1)c1ccccc1	2µM*	·	?	?	3.55µM*	10.7µM*
COc1ccc2cc(CN(CC3CCCO3)C(=O)Nc3ccccc3OC)c(=O)[nH]c2c1 (stereo not given)	-32.6%	·	-3.2%	7.3µM*	-26.7%	-8.6%
COc1ccc(-c2nc3c4ccccc4n(CC(=O)Nc4cc(F)ccc4F)c(=O)n3n2)cc1	·	·	·	·	·	-18.6%
Cc1cccc(C(=O)N/N=C/c2ccc(OC3CSC3)cc2)c1	1.8%	-2.1%	11.9%	?	12.5%	10.7µM*
CCCCCCCc1ccc(-c2ccc(O)cc2)nc1	3.16µM*	14.1µM*	?	?	?	19µM*
O=C(O)c1cccc(N/N=C/c2ccc(OC(F)(F)F)cc2)c1	0.0316µM*	·	?	?	?	0.0675µM*
Cc1ccc(-c2nc(CSCC(=O)N3CCN(c4ccccn4)CC3)c(C)o2)cc1	-0.2%	-94.9%	-8.3%	10.3µM*	-0.3%	5.8%
FC(F)(F)c1cc(NC(=S)Nc2ccc3ccccc3c2)cc(C(F)(F)F)c1	·	3.8%	·	·	·	·
